What all share (assay): yeast three-hybrid, YBZ-1, SC-Leu-His + 0.5 mM 3-AT, 4 days
Conditions in all cases: tags: N-Gal4 AD-HA kept; label: inside an RPR1-promoter hybrid RNA with tandem MS2 sites; ssRNA

The target of assay [1] is T1, PUM1 PUF domain R6-RFG (Homo sapiens, UniProt Q14671 828-1176, N1043R;Y1044F;Q1047G).
T1 sequence: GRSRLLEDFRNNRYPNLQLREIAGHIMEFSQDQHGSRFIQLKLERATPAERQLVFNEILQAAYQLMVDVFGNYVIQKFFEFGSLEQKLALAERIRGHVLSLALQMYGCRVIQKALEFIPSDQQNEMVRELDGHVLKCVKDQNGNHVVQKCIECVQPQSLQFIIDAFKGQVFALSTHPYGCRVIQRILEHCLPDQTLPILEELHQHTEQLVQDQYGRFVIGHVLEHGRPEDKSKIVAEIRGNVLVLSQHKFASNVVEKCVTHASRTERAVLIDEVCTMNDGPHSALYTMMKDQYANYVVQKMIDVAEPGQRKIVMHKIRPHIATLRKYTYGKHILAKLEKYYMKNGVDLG
The procedure, abridged:
(§1)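 Pumilio-1 PUF domain libraries, randomized at the three base-contacting residues of each repeat, were co-expressed with matching RNA elements from a centromeric plasmid in strain YBZ-1, which carries a LexA–MS2 coat fusion and a HIS3 reporter. Transformants grew for four days on SC-Leu (input) or on SC-Leu-His + 0.5 mM 3-AT (selection), and the repeat regions were PCR-amplified and Illumina-sequenced. The interaction score is the log change in variant frequency from input to selection. That logarithm is base 2, with a pseudocount of 1 where a variant was absent.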

For assay [2], the target named is T2, PUM1 PUF domain R6-YHR (Homo sapiens, UniProt Q14671 828-1176, N1043Y;Y1044H;Q1047R).
T2 sequence: T1 sequence with R216Y, F217H, G220R
The procedure, abridged:
as §1

The target of assay [3] is PUM1 PUF domain R4-SRA (Homo sapiens, UniProt Q14671 828-1176, N971S;H972R;Q975A). In a few lines:
as §1

The target of assay [4] is T3, PUM1 PUF domain R6-KWA (Homo sapiens, UniProt Q14671 828-1176, N1043K;Y1044W;Q1047A).
T3 sequence: T1 sequence with R216K, F217W, G220A
In a few lines:
as §1

Assay [5] deals with T4, PUM1 PUF domain R6-SHK (Homo sapiens, UniProt Q14671 828-1176, N1043S;Y1044H;Q1047K).
T4 sequence: T1 sequence with R216S, F217H, G220K
The procedure, abridged: as §1

The target in assay [6] is T5, PUM1 PUF domain R6-LHS (Homo sapiens, UniProt Q14671 828-1176, N1043L;Y1044H;Q1047S).
T5 sequence: T1 sequence with R216L, F217H, G220S
The procedure, abridged:
as §1

The target in assay [7] is PUM1 PUF domain R8-RHC (Homo sapiens, UniProt Q14671 828-1176, N1122R;Y1123H;Q1126C). The procedure, abridged:
as §1

Assay [8] deals with PUM1 PUF domain R5-LSR (Homo sapiens, UniProt Q14671 828-1176, C1007L;R1008S;Q1011R). In a few lines: as §1
The target of assay [9] is PUM1 PUF domain R5-KFA (Homo sapiens, UniProt Q14671 828-1176, C1007K;R1008F;Q1011A). In a few lines:
as §1

For assay [10], the target named is T6, PUM1 PUF domain R6-CYR (Homo sapiens, UniProt Q14671 828-1176, N1043C;Q1047R).
T6 sequence: T1 sequence with R216C, F217Y, G220R
The procedure, abridged: as §1

Assay [11] has as its target PUM1 PUF domain R8-YWR (Homo sapiens, UniProt Q14671 828-1176, N1122Y;Y1123W;Q1126R). The procedure, abridged: as §1
In assay [12] the target is T7, PUM1 PUF domain R6-RFR (Homo sapiens, UniProt Q14671 828-1176, N1043R;Y1044F;Q1047R).
T7 sequence: T1 sequence with G220R
The procedure, abridged: as §1

The target of assay [13] is PUM1 PUF domain R8-TYR (Homo sapiens, UniProt Q14671 828-1176, N1122T;Q1126R). In a few lines: as §1
Assay [14] addresses PUM1 PUF domain R8-TFK (Homo sapiens, UniProt Q14671 828-1176, N1122T;Y1123F;Q1126K). The procedure, abridged: as §1
Assay [15] deals with PUM1 PUF domain R8-KRI (Homo sapiens, UniProt Q14671 828-1176, N1122K;Y1123R;Q1126I). In a few lines: as §1
Assay [16] has as its target PUM1 PUF domain R1-RGM (Homo sapiens, UniProt Q14671 828-1176, S863R;R864G;Q867M). In a few lines:
as §1

Assay [17] addresses PUM1 PUF domain R2-DWI (Homo sapiens, UniProt Q14671 828-1176, N899D;Y900W;Q903I). In a few lines: as §1
The target in assay [18] is PUM1 PUF domain R1-GQK (Homo sapiens, UniProt Q14671 828-1176, S863G;R864Q;Q867K). In a few lines: as §1
Assay [19] has as its target PUM1 PUF domain R1-KYS (Homo sapiens, UniProt Q14671 828-1176, S863K;R864Y;Q867S). In a few lines: as §1
Assay [20] concerns the target PUM1 PUF domain R3-RAY (Homo sapiens, UniProt Q14671 828-1176, C935R;R936A;Q939Y). The procedure, abridged:
as §1

In publication PMC8384837, “Expanding the binding specificity for RNA recognition by a PUF domain” one finds binding signal data, which are given here for twelve sequences.

Substitutions are numbered along the chain they refer to.

PUM1 PUF domain R5-KFA, sequence (Q14671 828-1176 C1007K/R1008F/Q1011A): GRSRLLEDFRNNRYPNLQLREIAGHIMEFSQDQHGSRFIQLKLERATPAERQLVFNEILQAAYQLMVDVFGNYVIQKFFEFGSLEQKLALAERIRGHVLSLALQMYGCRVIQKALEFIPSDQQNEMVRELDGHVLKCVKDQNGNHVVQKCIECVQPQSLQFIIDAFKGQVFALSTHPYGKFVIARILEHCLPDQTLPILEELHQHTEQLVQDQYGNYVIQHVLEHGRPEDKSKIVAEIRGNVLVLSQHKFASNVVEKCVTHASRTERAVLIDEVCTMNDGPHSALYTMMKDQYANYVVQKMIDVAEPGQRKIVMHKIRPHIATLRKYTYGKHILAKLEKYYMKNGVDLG

On to “GGCUAGAACUAGUGGAUCCCCCGGCGCCCGGCGGCUCGAGCCCGGGUAAGUGUAAAUAGUCUGCAUGCCGCCGGGCGCCAUGCCUGCAGGUCGACUCUAGAAAACAUG”, for which the binding signal in assay [1] is 3.56 log2 enrichment (interaction score); in assay [2] it was 4.05 log2 enrichment (interaction score); in assay [3] it was 4.71 log2 enrichment (interaction score); in [4] it was 2 log2 enrichment (interaction score); in [5], 3.34 log2 enrichment (interaction score); in assay [6] it was 2.24 log2 enrichment (interaction score). In addition, the binding signal was 3.41 log2 enrichment (interaction score) in assay [7]; 0.51 log2 enrichment (interaction score) in [8]; 4.26 log2 enrichment (interaction score) in assay [9]; 5.11 log2 enrichment (interaction score) in [10]; 4.66 log2 enrichment (interaction score) in assay [11]; 3.75 log2 enrichment (interaction score) in assay [12]. The binding signal in assay [13] was 4.56 log2 enrichment (interaction score); in assay [14] it was 2.11 log2 enrichment (interaction score).
On to “GGCUAGAACUAGUGGAUCCCCCGGCGCCCGGCGGCUCGAGCCCGGGUAAGUGUUAAUAGUCUGCAUGCCGCCGGGCGCCAUGCCUGCAGGUCGACUCUAGAAAACAUG”, for which, in assay [9], the binding signal is 4.8 log2 enrichment (interaction score).
On to “GGCUAGAACUAGUGGAUCCCCCGGCGCCCGGCGGCUCGAGCCCGGGUAAGCGUAAAUAGUCUGCAUGCCGCCGGGCGCCAUGCCUGCAGGUCGACUCUAGAAAACAUG”, for which the binding signal is 2.91 log2 enrichment (interaction score) in assay [15]; 4.55 log2 enrichment (interaction score) in [7]; 4.53 log2 enrichment (interaction score) in [11]; 5.46 log2 enrichment (interaction score) in assay [13]; 5.88 log2 enrichment (interaction score) in assay [14].
As for “GGCUAGAACUAGUGGAUCCCCCGGCGCCCGGCGGCUCGAGCCCGGGUAAGUGUAAAUUGUCUGCAUGCCGCCGGGCGCCAUGCCUGCAGGUCGACUCUAGAAAACAUG”, in assay [16], the binding signal was 2.74 log2 enrichment (interaction score).
For “GGCUAGAACUAGUGGAUCCCCCGGCGCCCGGCGGCUCGAGCCCGGGUAAGUGAAAAUAGUCUGCAUGCCGCCGGGCGCCAUGCCUGCAGGUCGACUCUAGAAAACAUG”, the binding signal in [4] is 2.73 log2 enrichment (interaction score); in assay [12] it was 1.66 log2 enrichment (interaction score).
On to “GGCUAGAACUAGUGGAUCCCCCGGCGCCCGGCGGCUCGAGCCCGGGUAAGUGUAUAUAGUCUGCAUGCCGCCGGGCGCCAUGCCUGCAGGUCGACUCUAGAAAACAUG”, for which the binding signal in assay [3] was 1.92 log2 enrichment (interaction score).
For the sequence “GGCUAGAACUAGUGGAUCCCCCGGCGCCCGGCGGCUCGAGCCCGGGUAAGUGCAAAUAGUCUGCAUGCCGCCGGGCGCCAUGCCUGCAGGUCGACUCUAGAAAACAUG”, the results for the binding signal in assay [4] and in assay [10] were 4.16 log2 enrichment (interaction score) and 5.44 log2 enrichment (interaction score), respectively.
Turning to “GGCUAGAACUAGUGGAUCCCCCGGCGCCCGGCGGCUCGAGCCCGGGUAAGUGUAAAAAGUCUGCAUGCCGCCGGGCGCCAUGCCUGCAGGUCGACUCUAGAAAACAUG”, the binding signal in assay [17] is 6.3 log2 enrichment (interaction score).
Consider “GGCUAGAACUAGUGGAUCCCCCGGCGCCCGGCGGCUCGAGCCCGGGUAAGUGUAAAUCGUCUGCAUGCCGCCGGGCGCCAUGCCUGCAGGUCGACUCUAGAAAACAUG”, for which the values for the binding signal in assay [18], in assay [19] and in [16] were 3.53 log2 enrichment (interaction score), 5.18 log2 enrichment (interaction score) and 0.98 log2 enrichment (interaction score), respectively.
Consider “GGCUAGAACUAGUGGAUCCCCCGGCGCCCGGCGGCUCGAGCCCGGGUAAGUGUACAUAGUCUGCAUGCCGCCGGGCGCCAUGCCUGCAGGUCGACUCUAGAAAACAUG”, for which the binding signal in assay [3] is 1.76 log2 enrichment (interaction score).
In the case of “GGCUAGAACUAGUGGAUCCCCCGGCGCCCGGCGGCUCGAGCCCGGGUAAGUGUCAAUAGUCUGCAUGCCGCCGGGCGCCAUGCCUGCAGGUCGACUCUAGAAAACAUG”, the binding signal in assay [8] is 2.6 log2 enrichment (interaction score); in assay [9] it was 4.46 log2 enrichment (interaction score).
“GGCUAGAACUAGUGGAUCCCCCGGCGCCCGGCGGCUCGAGCCCGGGUAAGUGUAAUUAGUCUGCAUGCCGCCGGGCGCCAUGCCUGCAGGUCGACUCUAGAAAACAUG”: the binding signal in assay [20] was 3.92 log2 enrichment (interaction score).
